# Bioassay records from PubChem BioAssay.
# PP5 inh: inhibitors of human protein phosphatase 5 (PP5) | P53041 | purified PP5c, OMFP substrate fluorescence | inhibition, % at 6.7 µM | hit rate 0.18% among 320,000 | AID 1987;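 active means inhibition above the campaign's mean inhibition across all tested compounds plus 3 SD, cut at about 9.5% in these data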;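 further: 0% = DMSO only and 100% = 100 µM cantharidin control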
# CSC inhib: blocks cancer stem cells | hit rate 1.1% among 300,000 | AID 2717 | cancer stem cell-like cells viability, luminescence | inhibition, % at 7.5 µM; in the data active means inhibition above about 75%; inconclusive means no clear call, values can overlap the other calls; tested in HMLE shEcad cells
# Calb FLC: C. albicans growth modulation with fluconazole; C. albicans CaCi-2 (fluconazole-resistant clinical isolate) + fluconazole, Alamar Blue growth, 48 h; growth inhibition, % (no concentration beside the values); hit rate 0.57% among 300,000;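 active means growth inhibition above about 58% in most replicates, limit read from the data, passing the limit was not always enough; inconclusive means exactly half the replicates above a set limit; inactive means most replicates below a set limit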;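 further: all wells also contain fluconazole at 8 µg/ml as a sub-toxic cotreatment; 0% = median of DMSO wells and 100% = median of geldanamycin control wells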
# PP1 counter: counter-screen for PP5 inhibitors: inhibitors of human PP1-alpha. P62136. purified PP1alpha, OMFP fluorescence. inhibition, % at 6.7 µM. hit rate 0.9% among 320,000. AID 2235;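 active means inhibition above the mean inhibition of all tested compounds plus 3 SD, computed separately for each screening campaign, cut at about 15% in these data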
# Target sequence (P62136 whole entry, looked up): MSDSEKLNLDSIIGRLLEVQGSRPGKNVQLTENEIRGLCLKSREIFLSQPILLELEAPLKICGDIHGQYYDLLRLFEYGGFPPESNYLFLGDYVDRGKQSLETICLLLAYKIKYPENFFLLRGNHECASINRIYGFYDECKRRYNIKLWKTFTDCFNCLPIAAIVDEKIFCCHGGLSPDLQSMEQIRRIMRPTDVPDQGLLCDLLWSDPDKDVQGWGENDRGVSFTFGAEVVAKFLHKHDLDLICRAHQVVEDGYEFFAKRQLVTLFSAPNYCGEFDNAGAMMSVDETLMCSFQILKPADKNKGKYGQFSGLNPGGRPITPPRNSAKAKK
# Mdm2-MdmX inh: human Mdm2/MdmX binding inhibition; SaOS-2 split-luciferase Mdm2/MdmX complementation, luminescence; inhibition, % at 8 µM; hit rate 3% among 330,000;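 active means inhibition of at least 50% at 8 µM in the primary screen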
# Beta apoptosis: beta cell apoptosis inhibition | INS-1E cytokine-induced death, ATP luminescence, 48 h; percent of positive-control rescue, neutral wells zero | protection from apoptosis, % (concentration not given with the values) | hit rate 0.8% among 300,000;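 active means Every replicate reaches about 75%, or at least half do and their mean reaches it too, limit read from the data; inconclusive means At least half of replicates reach the limit but their mean does not; inactive means Under half of replicates reach the limit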;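 further: 0% = cytokine-treated negative control wells and 100% = positive control rescue; higher means more ATP so stronger rescue from cytokine killing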
# Active calls of the source: *; ? = inconclusive; . = no result given. Sampled rows, rich in hits. Any-hit rate of the full collection: about 4.9%.
SMILES,PP5 inh,CSC inhib,Calb FLC,PP1 counter,Mdm2-MdmX inh,Beta apoptosis
O=C(O)COc1c(-c2ccco2)oc2ccccc2c1=O,0,-4,-4,1,-14,0
Nn1cnnc1SCC(=O)Nc1ccc2c(c1)OCO2,-1,-4,-5,6,-31,-2
O=C(O)c1ccccc1-c1csc(-c2ccccc2)n1,1,-2,34,-2,-21,-8
Cc1onc(-c2c(F)cccc2Cl)c1C(=O)O/N=C(\N)c1ccc([N+](=O)[O-])o1,-2,57,20,0,11,28
O=C(Nc1ncn[nH]1)c1ccc(Cl)c(S(=O)(=O)Nc2ccc(Cl)cc2)c1,2,-4,12,17*,5,-6
Cc1ccc(C)c(N2CCN(C(=O)c3ccc4c(c3)c(C)c(C)n4C)CC2)c1,5,82*,-9,-3,32,-5
CC(=O)c1c(C)[nH]c(C(=O)Nc2ccc(C)c(C)c2)c1C,2,-5,96*,-3,-68,-8
Cc1cccc(CNc2ccc(C(CC(N)=O)NC(=O)Cc3cccc4ccccc34)cc2[N+](=O)[O-])c1 (configuration not stated),2,?,5,17*,29,-8
CCSc1nnc(-c2ccc(C)cc2)c2ccccc12,2,8,93*,1,0,4
Cc1cc(N2C(=O)C(O)=C(C(=O)c3cc4ccccc4o3)C2c2cccc(Cl)c2)no1 (configuration not stated),-1,14,?,27*,29,2
Cc1cc(N2CCN(c3ccc(C(F)(F)F)cc3[N+](=O)[O-])CC2)c2ccccc2n1,5,97*,39,7,34,15
CCN(c1ccccc1)S(=O)(=O)c1ccc(Cl)c(NC(=O)CN2C(=O)NC3(CCCC3)C2=O)c1,0,0,96*,-3,-3,-2
Cc1ccc(OCc2nnc(SCC(=O)Nc3cccc4ccccc34)n2-c2ccccc2)cc1,8,-2,-7,15*,-1,7
CN(C)Cc1cccc([N+](=O)[O-])c1O,-1,-8,-7,0,17,-13
CCC(=O)N1c2ccccc2NC2=C(C(=O)CC(c3ccco3)C2)C1c1ccco1 (configuration not stated),3,-9,-4,-3,5,.
O=C(COC(=O)CCc1ccc(S(=O)(=O)N2CCOCC2)cc1)NC(=O)NC1CCCCC1,-1,-2,0,-2,-10,-7
CS(=O)(=O)c1cnc(-c2ccccc2)nc1Sc1ccc(F)cc1,3,.,0,0,14,.
O=C(c1ccc2c(=O)n3c(nc2c1)CCCCC3)N1CCN(c2cccc(Cl)c2)CC1,-1,69,-3,-1,-21,9
CCC1CCCCN1C(=O)c1cc(COc2ccc3ncccc3c2)on1 (configuration not stated),1,-4,15,0,-24,113*
CCCCN(C(=O)NCCCCCCNC(=O)N(CCCC)C1CCS(=O)(=O)C1)C1CCS(=O)(=O)C1 (configuration not stated),1,-8,-2,-1,-5,-3
CCOC(=O)N1CCN(C(=O)CCCn2nnnc2CN2CCC(C)CC2)CC1,2,4,2,-1,4,-1
CCCn1c(N)c(Sc2ccc(C)cc2)c(=O)n(CCC)c1=O,-4,-14,-28,-1,15,-5
CCOC(=O)Cn1ccc(NC(=O)COc2ccc(F)cc2)n1,4,-11,-9,0,4,-5
COc1cc(/C=N/NC(=O)c2cccnc2)ccc1OC(=O)c1cc(OC)c(OC)c(OC)c1,3,.,1,1,21,109*
CC(C)(CN1CCN(Cc2ccccc2)CC1)NS(=O)(=O)c1ccccc1,4,76*,-23,0,-7,4
SMILES,PP5 inh,CSC inhib,Calb FLC,PP1 counter,Mdm2-MdmX inh,Beta apoptosis
COc1ccc(OC)c(NC(=O)CSc2nnc(-c3cccnc3)s2)c1,-1,-21,-1,-4,19,99*
CCN(Cc1ccncc1)C(=O)c1cccc(S(=O)(=O)N2CCCCC2)c1,.,-24,.,.,-6,0
O=c1c(Cl)c(NCc2ccc(F)cc2)cnn1C12CC3CC(CC(C3)C1)C2,2,75*,42,4,-11,9
CCOC(=O)N1CCN(C(=O)c2ccc(Cl)c(NC(=O)c3cccs3)c2)CC1,1,.,.,-2,20,-1
COc1cc(N=Nc2ccc3ccccc3c2)ccc1O,5,93*,25,3,-131,-5
CCN(CC)CCN(C(=O)c1ccc([N+](=O)[O-])cc1)c1nc2ccc(OC)cc2s1,3,-19,-11,-1,-26,-3
CCCCCCCCOC(=O)C1=C(C)Nc2nnnn2C1c1cccs1 (configuration not stated),4,102*,7,13,41,2
CCOC(=O)c1c(NC(C)=O)sc2c1CCC(C=O)=C2Sc1ccccc1,2,89*,19,-1,24,-2
Clc1ccc(-c2ccc(/C=N/Nc3cc(N4CCOCC4)nc(N4CCOCC4)n3)o2)cc1,3,93*,23,0,43,7
CC1(C)C(O)=C(c2nc3ccccc3[nH]2)C(=N)N1c1ccccc1,2,-14,100*,-4,-16,26
COc1ccc([C@@H]2[C@@H]3C(=O)N(C(C)(C)C)C(=O)[C@@H]3[C@]3(CC(C)C)C(=O)N(c4ccccc4)C(=O)N23)cc1,2,-5,-1,-4,3,1
Cc1ccc(NC(=O)c2cccc(NC3=NC4CS(=O)(=O)CC4S3)c2)cc1 (configuration not stated),3,.,-7,-5,31,2
COc1ccc(C(=O)Nc2cc3c(cc2OC)CCCC3)cc1Br,4,5,5,-6,3,5
O=c1cc(CSc2nnnn2-c2ccccc2)nc(Nc2ccc(F)cc2)[nH]1,2,9,-4,15*,-11,1
CN1/C(=C\C(=S)NC(=O)c2ccc([N+](=O)[O-])cc2)C(C)(C)c2ccccc21,3,-6,?,-3,-3,103*
CCCCOc1cccc(C(=O)NNC(=S)NC2CCCCC2)c1,1,.,105*,0,8,7
S=C(Nc1ccc(Nc2ccccc2)cc1)NC1CCCCCC1,3,78*,-5,0,39,23
COc1ccc(C2=NNC(c3cc(Cl)cc4c3OCOC4)C2)c(O)c1 (configuration not stated),1,-7,-10,3,1,.
CCCc1nc(SCc2ccccn2)c2c(=O)n(C)c(=O)n(C)c2n1,1,107*,-1,2,1,11
COc1ccc(C(=O)NCCN2CCOCC2)c(OC)c1OC,1,6,70*,-4,-19,-5
CC(C)(C)C(=O)NNC(=O)c1cc(C(C)(C)C)nn1Cc1ccccc1,2,-18,4,-3,7,-8
COc1cccc(/C=N/NC(=O)CNC(=O)c2cccs2)c1O,0,26,0,-3,14,86*
COc1ccc(C(=O)Nn2c(CCC(=O)O)ccc2-c2ccc(C)cc2)cc1OC,2,4,-5,-1,-3,2
